Source: ChEMBL document CHEMBL4513216, “Probing the Open Global Health Chemical Diversity Library for Multistage-Active Starting Points for Next-Generation Antimalarials” (ACS Infect Dis, 2020)
About 8,600 (12%) of roughly 69,000 compounds showed an effect of 50% or more. The full list was thinned out, with strong results kept by preference.

Each compound was assayed on Plasmodium berghei (assay: Screen against P. berghei liver stage (PbLuc), transformed with Luciferase, at 10uM). Conditions: tested at 10 uM.
Assay type: functional, HepG2

**Q.** With `O=C(O)c1coc(COc2cccc3cnccc23)n1` as the compound, how does the INHIBITION read?
**A.** -2.46%

**Q.** Which INHIBITION does the source give for `CC(C)N1CC[C@H]2[C@H](C[C@@H](Cn3cccn3)N2c2nccs2)C1` here?
**A.** 54.4%

**Q.** For `Cc1cccnc1CCNC(=O)CC1C(=O)NCCN1CCC(C)C` (configuration not stated), which INHIBITION is on record?
**A.** -23%

**Q.** `Cc1ccc(C(=O)N2[C@@H]3CC[C@H]2CC(=O)N(C)C3)c(=O)[nH]1` was tested. Which INHIBITION did it give?
**A.** -1.85%

**Q.** How did the INHIBITION turn out when `Cn1nccc1CNC(=O)C1CCCCC1` was run?
**A.** 33%

**Q.** With `Cc1cc(CN2CCC(N(C)Cc3noc(C4CC4)n3)C2)no1` (configuration not stated) as the compound, how does the INHIBITION read?
**A.** 33.3%

**Q.** For `Oc1nc(-c2cnccn2)nc2c1CCN(Cc1ccccn1)C2`, which INHIBITION is on record?
**A.** 2.71%

**Q.** How did the INHIBITION turn out when `CO[C@@]1(C)C[C@@H](O)C12CCN(C(=O)C1(c3ccccc3F)CC1)CC2` was run?
**A.** 32.5%

**Q.** `CSCC(CCO)NC(=O)Nc1cc(Br)ccc1C` (configuration not stated) was tested. Which INHIBITION did it give?
**A.** -4.94%

**Q.** How did the INHIBITION turn out when `COc1ccccc1OC1CN(C(=O)c2c(C)nc3ccc(C)cn23)C1` was run?
**A.** 86.8%

**Q.** Which INHIBITION does the source give for `CCNc1ccnc(CN2CCCC2C(=O)Nc2nccs2)c1` (configuration not stated) here?
**A.** 85.1%

**Q.** For `COCCN1CCC2(CC1)CC(NC(=O)CN(C)C)c1ccccc1O2` (configuration not stated), which INHIBITION is on record?
**A.** 54.3%

**Q.** `O=c1c2cnc(N3CCCCC3)nc2ccn1-c1ccccc1` was tested. Which INHIBITION did it give?
**A.** 19.7%

**Q.** Which INHIBITION does the source give for `CS(=O)(=O)NCCNC(=O)Cc1ccc(Br)s1` here?
**A.** -62.1%

**Q.** With `Cc1nc(N[C@H]2COC[C@@H]2N2CCCC2)c2cnn(C)c2n1` as the compound, how does the INHIBITION read?
**A.** 32.7%

**Q.** Which INHIBITION does the source give for `Cc1cc(N)nc(C2(C)CCCN2C(=O)c2cnccn2)n1` (configuration not stated) here?
**A.** 17.1%

**Q.** For `CCS(=O)(=O)N1CCCN(CCCOC)CC1`, which INHIBITION is on record?
**A.** 63%

**Q.** With `Cc1nc(CC(=O)N2CCC(c3nn(C)c4ncccc34)CC2)cs1` as the compound, how does the INHIBITION read?
**A.** 26.8%

**Q.** For `CCN1CCOCC12CCN(C(=O)c1ccsc1)CC2`, which INHIBITION is on record?
**A.** 42.1%

**Q.** `CCOc1ccccc1C(=O)N1CC(=O)N(C2CCC2)CC(O)C1` (configuration not stated) was tested. Which INHIBITION did it give?
**A.** 16.9%

**Q.** With `Cc1csc(C(=O)N2CC[C@H](Oc3cccnc3C)[C@@H](O)CC2)c1` as the compound, how does the INHIBITION read?
**A.** 57.5%

**Q.** `COCC(=O)N1CC[C@@H]2O[C@@H](COCc3csc(C)n3)CC[C@@H]21` was tested. Which INHIBITION did it give?
**A.** 27.3%

**Q.** For `O=C1CC[C@H]2[C@H](CCN2C(=O)C2CCOCC2)N1Cc1ccncc1`, which INHIBITION is on record?
**A.** 7.11%

**Q.** Which INHIBITION does the source give for `COc1ccc(C(C)NS(=O)(=O)c2ccc3c(c2)CCC(=O)N3)cc1F` (configuration not stated) here?
**A.** 20.2%

**Q.** Which INHIBITION does the source give for `Cc1ccn(-c2ccnc(N3CCC(N4CCCCC4)CC3)n2)n1` here?
**A.** -13%

**Q.** How did the INHIBITION turn out when `Cc1nc2ccc(C(=O)N3CCN(CCO)[C@@H]4CS(=O)(=O)C[C@@H]43)cc2o1` was run?
**A.** 22.3%

**Q.** `Cc1ccccc1-n1cc(-c2ccnc(N[C@@H](CO)C(C)C)n2)cn1` was tested. Which INHIBITION did it give?
**A.** 8.7%

**Q.** Which INHIBITION does the source give for `CS(=O)(=O)CCCN1CCN(C(C#N)c2ccccc2)CC1` (configuration not stated) here?
**A.** 21.2%

**Q.** Which INHIBITION does the source give for `O=C(Cc1ccccc1Cl)Nc1cnn(C2CCOC2)c1` (configuration not stated) here?
**A.** 51.8%

**Q.** How did the INHIBITION turn out when `Cn1c2ncccc2c(=O)n1CC(=O)NCCC1=CCCCC1` was run?
**A.** 66.8%

**Q.** Which INHIBITION does the source give for `CC(C)c1nc2c(n1C)CCN(Cc1nc(-c3ccsc3)no1)C2` here?
**A.** 47.6%

**Q.** How did the INHIBITION turn out when `CCc1ccc(C(C)NC(=O)N2CCC(n3cncn3)CC2)cc1` (configuration not stated) was run?
**A.** -73.1%

**Q.** Which INHIBITION does the source give for `Cc1ccc(CCN[C@@H]2c3ccccc3C3(CCNCC3)[C@H]2O)s1` here?
**A.** 54.4%

**Q.** For `Cc1cc(C)n(CC2CCCN2CC(=O)N(C)CCC#N)n1` (configuration not stated), which INHIBITION is on record?
**A.** 36.1%

**Q.** Which INHIBITION does the source give for `COc1ccc(NC(=O)Cn2cc(-c3ccccc3)ncc2=O)cn1` here?
**A.** 44.9%

**Q.** With `O=C(CN1C=Nc2ccccc2S1(=O)=O)NCc1ccccc1` as the compound, how does the INHIBITION read?
**A.** 7.27%

**Q.** Which INHIBITION does the source give for `Cn1cnc(S(=O)(=O)N2CCCc3cccc(F)c32)c1Cl` here?
**A.** 39.7%

**Q.** `O=C(c1ccccc1-c1ccccc1)N1C[C@@H]2CNC[C@]2(C(=O)O)C1` was tested. Which INHIBITION did it give?
**A.** 49.7%

**Q.** For `CN1CCN(Cc2cnn(-c3ccccc3Cl)c2)[C@H]2CS(=O)(=O)C[C@H]21`, which INHIBITION is on record?
**A.** -54.8%

**Q.** Which INHIBITION does the source give for `O=C(C1CCCO1)N1CCC2(CC1)COCCN(Cc1cccnc1)C2` (configuration not stated) here?
**A.** 12.2%

**Q.** With `Cc1nn(C)cc1C(=O)N1CCCC(n2cncn2)C1` (configuration not stated) as the compound, how does the INHIBITION read?
**A.** 9.14%

**Q.** `Cc1nccn1Cc1nnc(C2CCN(c3ccncc3F)CC2)n1C` was tested. Which INHIBITION did it give?
**A.** -21.9%

**Q.** How did the INHIBITION turn out when `CNC(=O)c1cccnc1N1CCN(Cc2ccccc2)C(CCO)C1` (configuration not stated) was run?
**A.** 3.17%

**Q.** How did the INHIBITION turn out when `Cc1cc(N2CCC(N(C)C(=O)c3sccc3C)CC2)nc(C)n1` was run?
**A.** 68.6%

**Q.** For `CC(C)[C@@H]1CN(C(=O)CN(C)Cc2ccccc2)C[C@H]1C(=O)O`, which INHIBITION is on record?
**A.** 47.9%

**Q.** `CC(C)NC(=O)N1C[C@@H]2C[C@H](C(=O)N3CCCC3)[C@H](C1)O2` was tested. Which INHIBITION did it give?
**A.** 43.9%

**Q.** Which INHIBITION does the source give for `CCN(Cc1cc(Cl)ccc1OC)Cc1nccn1C` here?
**A.** 15.3%

**Q.** Which INHIBITION does the source give for `COc1ccc(NC(=O)c2nc3ccccc3n(C)c2=O)c(OC)c1` here?
**A.** 3.19%

**Q.** How did the INHIBITION turn out when `CCOc1ccc(Cl)cc1C1CCCCN1` (configuration not stated) was run?
**A.** 54.9%

**Q.** `COc1cc(C(=O)Nc2nc(C)no2)ccc1OC1CCCC1` was tested. Which INHIBITION did it give?
**A.** 29.7%

**Q.** For `Cc1cnc(N2CC[C@@H]3CN(Cc4ccncc4)CCO[C@@H]3C2)nc1`, which INHIBITION is on record?
**A.** -15.3%

**Q.** `CN(CC(=O)Nc1cc(CC2CCCCC2)n[nH]1)S(C)(=O)=O` was tested. Which INHIBITION did it give?
**A.** -37%

**Q.** How did the INHIBITION turn out when `Cn1cc(CN2CCc3c(cnc(-c4ccccc4)c3C(=O)O)C2)cn1` was run?
**A.** 23.3%

**Q.** For `Cc1cnc(N2CCOC(C(=O)NCc3ccccc3)C2)s1` (configuration not stated), which INHIBITION is on record?
**A.** 12.8%

**Q.** Which INHIBITION does the source give for `O=C(Cn1c(C(F)F)cc2cccnc21)NC1CCCC1` here?
**A.** 22%

**Q.** `CCOc1cc(NC(=O)N(C)Cc2ncnn2C)ccc1C` was tested. Which INHIBITION did it give?
**A.** 50.1%

**Q.** Which INHIBITION does the source give for `O=C1CCCN1CCC1CCCCN1C(=O)c1ccc(SCCO)cc1` (configuration not stated) here?
**A.** 58.2%
